PubChem BioAssay (Tox21)
“And” between values parts separate entries of the source, which are not always exact repeats. Equal entries are not always repeated. Results filed as inconclusive are left out. A call without a number means that no potency is given here. Where a structure was tested more than once in an assay, its records may differ in their call. The source made the active and inactive calls. Calls follow the shape of the dose curve; as a rule, active = well fitted cell-killing curve with a large enough effect in the repeat runs; inconclusive = weak or mixed curves; inactive = flat fitted curve, though single readings scatter.

test: qHTS RealTime-Glo MT Cell Viability Assay in HepG2 cells - 8 hour (AID 1224873); details: RealTime-Glo luminescence; series mostly up to 76.8 µM; also: nearly all actives have a fitted effect of over 55% in size
Source text: National Center for Advancing Translational Sciences [NCATS]
NIH Chemical Genomics Center [NCGC]
U.S. Environmental Protection Agency [EPA]
National Institutes of Environmental Health Sciences [NIEHS]
National Toxicology Program [NTP]
U.S. Food and Drug Administration [FDA]
Measure of cell viability is critical in the cell-base assay. Analysis of cell viability is necessary for the characterization of cell responses to cytotoxic drugs and environmental stress. A RealTime-Glo MT Cell Viability Assay to monitor cell viability in real time of continues cell culture during 40 hours of compound treatment was used to screen Tox21 10K library compounds in HepG2 cells. The RealTime-Glo MT Cell Viability Assay is a nonlytic, homogeneous, bioluminescent method to measure cell viability in real time using a simple, plate-based method. The assay involves adding NanoLuc luciferase and a cell-permeant prosubstrate to cells in culture. Viable cells reduce the proprietary prosubstrate to generate a substrate for NanoLuc luciferase. This substrate diffuses from cells into the surrounding culture medium, where it is rapidly used by the NanoLuc Enzyme to produce a luminescent signal. The signal correlates with the number of viable cells, making the assay well suited for cytotoxicity studies.
Tox21 Assay Protocol Summary:
The mixture of HepG2 cell suspension and reagents were dispensed at 600cells/6 ul/well in 1536-well tissue culture treated black solid bottom plates using a Multidrop dispenser. After the assay plates were incubated at a 37 C/5% CO2 incubator for 5 hours, 23 nL of compounds dissolved in DMSO, positive and negative controls was transferred to the assay plate by a pintool work station. The plates were incubated at 37 C for 40 hours. The luminescence intensity were measured at 0h, 8h, 16h, 24h, 32h and 40h time points using ViewLux plate reader during compound treatment.
Potency is read from the fitted curve at half-maximal effect.

With `CCCC[n+]1ccccc1C` as the compound, how does the Potency read?
Its Potency is “inactive”.

Which Potency does the source give for `Cc1cc(Cl)ccc1OCC(=O)O` here?
The Potency was “inactive”.

Which Potency does the source give for `CCOP(=S)(OCC)Oc1ccc2c(C)c(Cl)c(=O)oc2c1` here?
The Potency was “inactive”.

With `O=C(O)C(Cl)Cl` as the compound, how does the Potency read?
Its Potency is “inactive”.

Which Potency does the source give for `O=C(O)c1ccccc1O` here?
Its Potency is “inactive”.

With `Nc1ccccc1` as the compound, how does the Potency read?
The Potency was “inactive”.

With `Oc1ccccc1-c1ccccc1` as the compound, how does the Potency read?
Its Potency is “inactive”.

Which Potency does the source give for `COP(=O)(OC)OC=C(Cl)Cl` here?
The Potency was “inactive”.

Which Potency does the source give for `COCC(=O)N(c1c(C)cccc1C)C(C)C(=O)OC` (stereo not given) here?
Its Potency is “inactive”.

With `CCCC[N+]1(C)CCCCC1` as the compound, how does the Potency read?
Its Potency is “inactive”.

Which Potency does the source give for `O=c1[nH]c(=O)n(Cl)c(=O)n1Cl` here?
Its Potency is “inactive”.

With `CCCCCCCCn1cc[n+](C)c1` as the compound, how does the Potency read?
The Potency was “inactive”.

With `O=[N+]([O-])c1ccccc1O` as the compound, how does the Potency read?
The Potency was “inactive”.

Which Potency does the source give for `CCCCCCCCCCCCOS(=O)(=O)O` here?
The Potency was “inactive”.

For `CCCCCCCCCCCCCCCCn1cc[n+](C)c1`, which Potency is on record?
The Potency was “inactive and 49.1 µM (active)”.

Which Potency does the source give for `CCCCCCCCCCCC(=O)O` here?
The Potency was “inactive”.

Which Potency does the source give for `CCCn1cc[n+](C)c1` here?
The Potency was “inactive”.

With `CCCCn1cc[n+](C)c1` as the compound, how does the Potency read?
The Potency was “inactive”.

Which Potency does the source give for `COc1ccccc1N` here?
Its Potency is “inactive”.

Which Potency does the source give for `CCC[N+]1(C)CCCCC1` here?
Its Potency is “inactive”.

With `CC[n+]1ccccc1` as the compound, how does the Potency read?
The Potency was “inactive”.

Which Potency does the source give for `O=[N+]([O-])O` here?
Its Potency is “inactive”.

For `C=CCOC(Cn1ccnc1)c1ccc(Cl)cc1Cl` (stereo not given), which Potency is on record?
The Potency was “inactive”.

Which Potency does the source give for `O=c1nc(O)n(Cl)c(=O)n1Cl` here?
Its Potency is “inactive”.

For `O=C(O)COc1ccc(Cl)cc1Cl`, which Potency is on record?
Its Potency is “inactive”.

For `O=P1(N(CCCl)CCCl)NCCCO1` (stereo not given), which Potency is on record?
The Potency was “inactive”.

With `O=C(O)CCl` as the compound, how does the Potency read?
Its Potency is “inactive”.

For `Cc1cc(-c2ccc(N)c(C)c2)ccc1N`, which Potency is on record?
Its Potency is “inactive”.

For `CCCCCCCCCCn1cc[n+](C)c1`, which Potency is on record?
Its Potency is “inactive”.

With `C1CCC(NC2CCCCC2)CC1` as the compound, how does the Potency read?
The Potency was “inactive”.

For `O=S(=O)(O)O`, which Potency is on record?
Its Potency is “inactive”.

For `OCCOc1ccccc1`, which Potency is on record?
Its Potency is “inactive”.

Which Potency does the source give for `CC[N+]1(C)CCCC1` here?
The Potency was “inactive”.

Which Potency does the source give for `CC(=O)O` here?
Its Potency is “inactive”.

For `COc1ccc(N)cc1`, which Potency is on record?
The Potency was “inactive”.

With `C[C@]12CCC(=O)C=C1CC[C@@H]1[C@@H]2CC[C@]2(C)C(=O)CC[C@@H]12` as the compound, how does the Potency read?
Its Potency is “inactive”.

With `CCCCCC[n+]1ccccc1` as the compound, how does the Potency read?
Its Potency is “inactive”.

With `COP(=O)(OC)C(O)C(Cl)(Cl)Cl` (stereo not given) as the compound, how does the Potency read?
The Potency was “inactive”.

For `Oc1cccc2cccnc12`, which Potency is on record?
The Potency was “inactive”.

For `C[N+](C)(C)Cc1ccccc1`, which Potency is on record?
The Potency was “inactive”.
